DT40 TDP1 no CPT: qHTS for Inhibitors of human tyrosyl-DNA phosphodiesterase 1 (TDP1): qHTS in cells in absence of CPT. DT40 Tdp1-/- hTDP1 cells, no CPT, ATP luminescence, 48 h. Potency, µM (titrated, usually from 46.2 µM), inactives show at the top dose activity change, negative = growth inhibition, most hits filed as inhibitors. 420,000 compounds, 15% hits. AID 686978, 2013; note: potency is the fitted concentration of half-maximal effect; nearly all actives have a fitted effect of over 55% in size
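Growth kinetics read by CellTiter-Glo luminescence after ≥48 hr at 37 °C. Cells: DT40 Tdp1-/- stably carrying human TDP1, 400 per well, compound exposure in the absence of CPT (DMSO vehicle).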
HT1080-NT tox: qHTS for induction of synthetic lethality in tumor cells producing 2HG: qHTS for the HT-1080-NT fibrosarcoma cell line; HT-1080-NT fibrosarcoma viability, CellTiter-Glo ATP luminescence, 48 h; Potency, µM (doses to about 46.1 µM), without a hit: top-dose activity, negative = less viability, hits mostly cytotoxic; AID 686970, 2013; 360,000 compounds, 1.6% hits;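 note: NT is the 2HG producing partner of a matched IDH1 knockdown line; potency is the fitted concentration of half-maximal effect; 0% = DMSO-treated cells and -100% = media-only wells without cells; nearly all actives have a fitted effect of over 55% in size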
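Luminescent CellTiter-Glo readout after 48 hours of compound exposure at 37 degrees C defined viability of HT-1080-NT cells. Activity was normalized to DMSO wells and cell-free media wells; concentration-response curves were fitted and assigned curve classes.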
DT40 TDP1 CPT: qHTS for Inhibitors of human tyrosyl-DNA phosphodiesterase 1 (TDP1): qHTS in cells in presence of CPT; 420,000 compounds, 12% hits; AID 686979, 2013; Potency, µM (top dose mostly 46.2 µM), without a hit: at the top dose activity change, negative = growth inhibition, hits mostly inhibitors; chicken DT40 Tdp1-/-;hTDP1 cells + 20 nM CPT, ATP luminescence, 48 h; note: potency is the fitted concentration of half-maximal effect; nearly all actives have a fitted effect of over 55% in size
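Chicken DT40 Tdp1-/- cells stably complemented with human TDP1 were seeded at 400 cells/well in medium containing 20 nM camptothecin, exposed to pin-transferred compounds, and grown at 37 °C for at least 48 hr. Viability was read as ATP luminescence.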
ALOX12 inh: Primary qHTS assay for inhibitors of human arachidonate 12S-lipoxygenase (ALOX12): Round 2; Polyunsaturated fatty acid lipoxygenase ALOX12 (Homo sapiens), P18054; Potency, µM (titrated, usually from 108 µM), inactives show at the top dose activity change, negative = inhibition, most hits filed as inhibitors; purified 12hLO, xylenol orange hydroperoxide absorbance; 580,000 compounds, 1.1% hits; AID 1671190, 2021; note: potency is the fitted concentration of half-maximal effect
Target sequence (P18054 whole entry, looked up): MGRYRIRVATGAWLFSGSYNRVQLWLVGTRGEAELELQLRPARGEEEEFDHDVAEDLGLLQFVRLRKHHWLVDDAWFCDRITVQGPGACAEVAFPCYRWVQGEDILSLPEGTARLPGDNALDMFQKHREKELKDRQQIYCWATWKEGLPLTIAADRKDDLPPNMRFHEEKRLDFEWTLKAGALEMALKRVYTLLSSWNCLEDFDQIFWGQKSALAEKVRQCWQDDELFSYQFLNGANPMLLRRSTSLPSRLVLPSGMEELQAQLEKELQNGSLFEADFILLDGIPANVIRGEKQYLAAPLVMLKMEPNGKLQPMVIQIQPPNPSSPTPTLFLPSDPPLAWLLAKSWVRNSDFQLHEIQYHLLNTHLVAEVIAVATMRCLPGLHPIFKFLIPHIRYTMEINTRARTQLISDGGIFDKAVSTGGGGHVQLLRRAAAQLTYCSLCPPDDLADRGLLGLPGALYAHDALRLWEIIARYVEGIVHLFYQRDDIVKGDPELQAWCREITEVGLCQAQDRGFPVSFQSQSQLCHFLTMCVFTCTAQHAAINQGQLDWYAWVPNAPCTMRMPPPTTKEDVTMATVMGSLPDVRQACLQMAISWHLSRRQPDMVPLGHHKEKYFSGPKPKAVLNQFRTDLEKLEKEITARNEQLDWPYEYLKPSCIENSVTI
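Hydroperoxide product was detected by ferrous iron/xylenol orange as the 573 to 405 nm absorbance ratio. Arachidonic acid at 40 uM (final) was turned over for 30 min at room temperature by 150 nM human 12hLO, pH 7.0 Hepes buffer, after 15 min compound preincubation.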
IL1B secr inh: qHTS for Inhibitors of Inflammasome Signaling: IL-1-beta AlphaLISA Primary Screen; THP-1 LPS/ATP IL-1B secretion, AlphaLISA, 16 h; hits give low values; activity change, % at 57.5 µM; 360,000 compounds, 4.7% hits; AID 743279, 2014; in the data active = activity change below about -50%; inconclusive = mostly about -30% to -49%
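THP-1 cells pretreated 1 hr with compounds (up to 57.5 uM final), then stimulated with LPS (250 ng/mL final) plus ATP (1.25 mM final); secreted IL-1B measured by AlphaLISA after 16 hr, decreased signal indicating inhibition.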
HT1080 IDH1KD tx: qHTS for induction of synthetic lethality in tumor cells producing 2HG: qHTS for the HT-1080-IDH1KD cell line; HT-1080 IDH1 knockdown viability, ATP luminescence, 48 h; Potency, µM (titrated, usually from 46.1 µM), without a hit: at the top dose activity, negative = toxicity, actives largely listed as cytotoxic; 360,000 compounds, 2% hits; AID 686971, 2013;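 note: potency is the fitted concentration of half-maximal effect; 0% = DMSO wells and -100% = cell-free medium wells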
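In this qHTS, HT-1080 cells depleted of IDH1 are exposed for 48 h at 37 °C to compound titrations. Toxicity is scored from CellTiter-Glo luminescence, with DMSO as full viability and medium alone as none.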
An asterisk follows results filed as active; ? = inconclusive; / = not tested or not shown; [ ] = remark or other dose. Only a selection was taken, and hits are over-represented in it overall. Unless noted, calls come from the whole dose curve; as a rule, active = well fitted curve in the direction sought with a large enough effect; inconclusive = small, poorly fitted or top-dose-only effect, or another doubt; inactive = no such curve, though single readings can be large; an effect the other way counts as inactive or inconclusive. Unless noted, % is set by controls: 0 for no effect and ±100 for the full control effect.

SMILES	DT40 TDP1 no CPT	HT1080-NT tox	DT40 TDP1 CPT	ALOX12 inh	IL1B secr inh	HT1080 IDH1KD tx
O=C(CSc1nc2sccc2c(=O)n1-c1ccccc1)NC1CCCC1	/	/	/	-13%	/	/
COc1cc2c(cc1OC)CN(C(=O)c1ccc(S(=O)(=O)N(C)c3ccccc3)cc1)CC2	15µM*	?	?	-20%	2	-9%
CN1CCN(c2ncc3nc(-c4cccs4)c(=O)n(Cc4ccc(F)cc4)c3n2)CC1	?	/	13µM*	?	/	/
COc1cc(C2C3CN(C)CC=C3C(C#N)=C(N)C2(C#N)C#N)ccc1OC(C)C (stereo not drawn)	-27%	-4%	-29%	-22%	-11	-10%
CC(=O)N(Cc1ccccc1)c1c(N)nc(N)[nH]c1=O	0%	16%	8%	130%	-103*	13%
N#Cc1ccc(C(=O)N2CCCC(n3cc(-c4nc(-c5ccccc5)no4)nn3)C2)cc1 (stereo not drawn)	/	/	/	7%	/	/
CC(C)Oc1ccc(C(=O)NC(=S)Nc2ccc(Cl)c(C(=O)O)c2)cc1	-4%	1%	?	10µM*	0	8%
COc1ccc(-c2n[nH]c(=S)n2/N=C/C=C\c2ccccc2OC)cc1	10µM*	-16%	23µM*	-5%	32	-15%
O=C1ON=C(c2cccc([N+](=O)[O-])c2)/C1=C/c1ccc(O)cc1	13µM*	?	12µM*	7.9µM*	-100*	?
O=[N+]([O-])c1ccc(Nc2nc(Cl)nc(NCCO)n2)cc1	-14%	-4%	7%	-24%	36	-2%
CCCOc1cccc(-c2cc(C(=O)O)c3cc(C)ccc3n2)c1	/	/	/	-17%	/	/
Cc1ccsc1C(=O)N1CCCC(n2cc(-c3nc(C4CC4)no3)nn2)C1 (stereo not drawn)	/	/	/	-7%	/	/
CCOC(=O)NC(C(=O)NCCc1ccccc1)C(C)C (stereo not drawn)	/	/	/	-39%	/	/
O=C(Nc1nc(-c2cccc(Br)c2)cs1)Oc1ccccc1	-11%	0%	-15%	1%[57.4 µM]	-6	13%
CCOC(=O)C(C)(C)N(Cc1ccc(C)cc1)S(=O)(=O)c1ccc(Cl)c([N+](=O)[O-])c1	13µM*	?	15µM*	-1%	-104*	?
Cc1cccc(N2CCN(C(=O)CN3CCOc4ccccc43)CC2C)c1 (stereo not drawn)	?	3%	23µM*	?	-24	-1%
CCOc1ccc(Nc2oc(-c3ccc(Cl)cc3)nc2C#N)cc1	4.1µM*	-28%	?	?	-9	?
O=C(CN1CCOc2ccccc21)N1CCN(c2cccc(Cl)c2)CC1	29µM*	-1%	?	2%	?	-10%
O=C(COC(=O)Cc1ccc(Br)cc1)NCc1ccccc1	-18%	3%	-22%	20%	22	3%
Cc1ccc(C2(CCNS(=O)(=O)c3ccc(C)cc3)CCOC(C(C)C)C2)cc1 (stereo not drawn)	?	-15%	?	29%	-8	-25%
O=C(C1CCCN(S(=O)(=O)c2ccc(Br)s2)C1)N1CCN(c2ccc(F)cc2)CC1 (stereo not drawn)	12µM*	/	18µM*	-27%	/	/
O=C(CN1C(=O)NC2(CCCC2)C1=O)OCc1ccc(Cl)c(Cl)c1	21µM*	-7%	16µM*	-21%	-1	-8%
Cc1ccccc1NC(=O)CSc1nc(N2CCCCC2)nc(N2CCCCC2)n1	-15%	-3%	?	-12%	22	5%
O=C(COC(=O)CSc1ccc2ccccc2c1Br)NCc1ccco1	/	/	/	3%	/	/
O=C(Nc1cccc(C(=O)NC2CC2)c1)c1cccc(S(=O)(=O)Nc2ccc(F)cc2)c1	/	/	/	-4%	/	/
SMILES	DT40 TDP1 no CPT	HT1080-NT tox	DT40 TDP1 CPT	ALOX12 inh	IL1B secr inh	HT1080 IDH1KD tx
COC(=O)CC1COc2ccccc2N1C(=O)c1cccc(Cl)c1 (stereo not drawn)	?	-5%	-20%	-20%	8	-1%
CCOC(=O)C(C)Oc1ccc2c(=O)c(Oc3cc(C)ccc3C)coc2c1 (stereo not drawn)	/	/	/	1%	/	/
FC(F)(F)c1cnc2c(c1)Nc1ccccc1S2	21µM*	5%	?	0%	-16	6%
COc1cc(Nc2nc3ccccc3nc2NS(=O)(=O)c2ccc([N+](=O)[O-])cc2)cc(OC)c1OC	?	-19%	10µM*	0%	-12	-6%
CC(C)CCNc1nc(-c2ccco2)c2c(c1C#N)CCCC2	?	?	?	?	20	?
Cc1ccc(S(=O)(=O)NN=C(c2ccccc2)c2cccs2)cc1	12µM*	-16%	-19%	?	-12	-13%
NC(=S)N/N=C\c1c(OCc2ccccc2Cl)ccc2ccccc12	?	-12%	6.5µM*	22µM*	-19	-11%
CCCCCCn1c(=O)n2n(c1=O)[C@@H]1CN(S(=O)(=O)c3ccc(C)cc3)C[C@]1(O)[C@@H](OC(=O)NCc1ccc(OC)c(OC)c1)C2	?	-23%	?	-6%	?	4%
COC(=O)C1=C(C)NC(C)=C([N+](=O)[O-])[C@@H]1c1ccccc1C(F)(F)F	30µM*	/	30µM*	?	/	/
COc1cccc(Nc2nc3ccccc3nc2NS(=O)(=O)c2ccc(C)c(C)c2)c1	/	/	/	0%	/	/
CN(C)c1ccc(CC(=O)c2nc3ccccc3s2)cc1	?	0%	16µM*	?	35	4%
O=C(c1ccc(Cl)nc1)N1CCCC(c2nn(-c3ccc(F)cc3)c(=O)[nH]2)C1 (stereo not drawn)	/	/	/	15%	/	/
Oc1ccccc1/C=N/NC(=S)NC1CC2C=CC1C2 (stereo not drawn)	1.6µM*	?	1.8µM*	?	-100*	?
Brc1ccc(CNCCCSc2nnnn2-c2ccccc2)cc1	16µM*	/	?	?	/	/
COc1ccccc1C(=O)NNC1=C(C(=O)C(F)(F)F)CCC1	?	3.5µM*	?	-10%	83	2.2µM*
COc1ccc(C(=O)C(CN2CCCC2)c2ccccc2)cc1 (stereo not drawn)	3.2µM*	11µM*	4µM*	-7%	-109*	13µM*
CCOC(=O)c1c(C)n(CC(=O)OC)c2ccc(OC)cc12	/	/	/	57%	/	/
